HT1080-NT tox: kills 2HG-producing HT-1080-NT fibrosarcoma cells. HT-1080-NT fibrosarcoma viability, CellTiter-Glo ATP luminescence, 48 h. 1.6% of 360,000 active. AID 686970. Potency, µM (doses to about 46.1 µM), for the others: top-dose activity, negative = less viability, hits mostly cytotoxic;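 also: NT is the 2HG producing partner of a matched IDH1 knockdown line; potency is read from the fitted curve at half-maximal effect; 0% = DMSO-treated cells and -100% = media-only wells without cells; nearly all actives have a fitted effect of over 55% in size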
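Viability of the 2HG-overproducing fibrosarcoma line after 48 hours of compound exposure at 37 degrees C was determined by luminescence with CellTiter-Glo, and concentration-effect curves were then fitted and categorized.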
TDP1 cell CPT: growth inhibition of DT40 Tdp1-/-;hTDP1 cells with camptothecin (screen for TDP1 inhibitors). chicken DT40 Tdp1-/-;hTDP1 cells + 20 nM CPT, ATP luminescence, 48 h. Potency, µM (highest dose often 46.2 µM), inactives show at the top dose activity change, negative = growth inhibition, most hits filed as inhibitors. 12% of 420,000 active; also: potency is read from the fitted curve at half-maximal effect; nearly all actives have a fitted effect of over 55% in size
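Chicken DT40 Tdp1-/- cells stably complemented with human TDP1 were seeded at 400 cells/well in medium containing 20 nM camptothecin, exposed to pin-transferred compounds, and grown at 37 °C for at least 48 hr. Viability was read as ATP luminescence.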
IL1B secr inh: inflammasome signaling inhibition, IL-1 beta readout; activity change, % at 57.5 µM; 4.7% of 360,000 active; THP-1 LPS/ATP IL-1B secretion, AlphaLISA, 16 h; active compounds read low; AID 743279; in the data active = activity change below about -50%; inconclusive = mostly about -30% to -49%
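THP-1 cells pretreated 1 hr with compounds (up to 57.5 uM final), then stimulated with LPS (250 ng/mL final) plus ATP (1.25 mM final); secreted IL-1B measured by AlphaLISA after 16 hr, decreased signal indicating inhibition.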
DT40 TDP1 no CPT: qHTS for Inhibitors of human tyrosyl-DNA phosphodiesterase 1 (TDP1): qHTS in cells in absence of CPT; DT40 Tdp1-/- hTDP1 cells, no CPT, ATP luminescence, 48 h; Potency, µM (series often up to 46.2 µM), for the others: top-dose activity change, negative = growth inhibition, most hits filed as inhibitors; 15% of 420,000 active; AID 686978, 2013; also: potency is read from the fitted curve at half-maximal effect; nearly all actives have a fitted effect of over 55% in size
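Seeded 400 DT40-hTDP1 cells/well (vehicle DMSO, no 20 nM CPT); pinned compounds; ≥48 hr at 37 °C; CellTiter-Glo luminescence as viability measure.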
HT1080 IDH1KD tx: kills HT-1080 cells with IDH1 knockdown | HT-1080 IDH1 knockdown viability, ATP luminescence, 48 h | Potency, µM (doses to about 46.1 µM), for the others: top-dose activity, negative = toxicity, usual class: cytotoxic | 2% of 360,000 active;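 also: potency is read from the fitted curve at half-maximal effect; 0% = DMSO wells and -100% = cell-free medium wells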
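After a 2 h attachment period, IDH1KD HT-1080 cells took pin-transferred compound for 48 h at 37 °C; ATP-based luminescence after 10 min room-temperature reagent incubation reported viability.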
* = called active by the depositor. Shown are actives, neighbours in structure and some others; about 19% of the full set was active somewhere. Unless noted, calls follow the shape of the dose curve; as a rule, active = well fitted curve in the direction sought with a large enough effect; inconclusive = small, poorly fitted or top-dose-only effect, or another doubt; inactive = no such curve, though single readings can be large; an effect the other way counts as inactive or inconclusive. Unless noted, % is scaled to controls: 0 for no effect and ±100 for the full control effect.

`CC(NS(=O)(=O)c1ccc(Cl)cc1)C(=O)NCCC1=CCCCC1` (centres undefined) gave HT1080-NT tox -21%, TDP1 cell CPT -15%, IL1B secr inh -4, DT40 TDP1 no CPT inconclusive and HT1080 IDH1KD tx -22%.
`COCCCNC(=O)CSc1nc(-c2ccc(OC)cc2)[nH]c1-c1ccc(OC)cc1` gave TDP1 cell CPT -22% and DT40 TDP1 no CPT -28%.
`O=C1CSC(=S)N1N=Cc1cccc(OCc2ccccc2)c1` gave HT1080-NT tox -2%, TDP1 cell CPT -26%, IL1B secr inh -6, DT40 TDP1 no CPT -2% and HT1080 IDH1KD tx -1%.
For CC(C)=C1SC(N2CCN(c3cccc(Cl)c3)CC2)=NC1=O the results were HT1080-NT tox -4%, TDP1 cell CPT inconclusive, IL1B secr inh -59*, DT40 TDP1 no CPT inconclusive and HT1080 IDH1KD tx -18%.
OC1CCN(c2c3c(nc4cc(-c5cccc(F)c5)nn24)CCCC3)CC1 was read as HT1080-NT tox 0%, TDP1 cell CPT 16µM*, IL1B secr inh -100*, DT40 TDP1 no CPT 21µM* and HT1080 IDH1KD tx -3%.
Screening Cc1ccc(NC(=O)c2ccccc2NS(=O)(=O)c2ccc(F)cc2)cc1S(=O)(=O)N1CCCCC1 returned HT1080-NT tox inconclusive, TDP1 cell CPT 16µM*, IL1B secr inh -23, DT40 TDP1 no CPT 12µM* and HT1080 IDH1KD tx inconclusive.
Screening O=C(Nc1cccs1)Nc1ccc(F)cc1F returned HT1080-NT tox 9%, TDP1 cell CPT 23µM*, IL1B secr inh -11, DT40 TDP1 no CPT 15µM* and HT1080 IDH1KD tx 2%.
CCOc1ccc(CCN2C(=O)C(=O)N([C@@H](CC(C)C)CN3CCC[C@H]3CN3C(=O)C(=O)NC[C@@H]3CC(C)C)C[C@@H]2CC(C)C)cc1 was read as HT1080-NT tox 7%, TDP1 cell CPT inconclusive, IL1B secr inh -28, DT40 TDP1 no CPT inconclusive and HT1080 IDH1KD tx 5%.
COc1ccc2[nH]c3c(c2c1)CCN1C(=O)N([C@@H](C)C(=O)NC2CCCC2)C(=O)[C@]31C was read as HT1080-NT tox 7%, TDP1 cell CPT 12µM*, IL1B secr inh -8, DT40 TDP1 no CPT inconclusive and HT1080 IDH1KD tx 10%.
Cc1ccc(CNC(=O)CSc2nc3n[nH]c(C)c3c(=N)n2-c2cccc(C)c2)cc1 was read as HT1080-NT tox inconclusive, TDP1 cell CPT 13µM*, IL1B secr inh 7, DT40 TDP1 no CPT 9.2µM* and HT1080 IDH1KD tx inconclusive.
COc1ccccc1NC(=O)N1CCOCC1 was read as HT1080-NT tox 11%, TDP1 cell CPT 7%, IL1B secr inh 6, DT40 TDP1 no CPT 3% and HT1080 IDH1KD tx 19%.
Screening COc1cc(C(=O)Nc2ccc3ccccc3c2)cc(OC)c1OC returned HT1080-NT tox 1.3µM*, TDP1 cell CPT inconclusive, IL1B secr inh 3, DT40 TDP1 no CPT 0.65µM* and HT1080 IDH1KD tx 0.58µM*.
For COc1ccccc1NC(=O)N(Cc1ccco1)Cc1cc2ccc(C)c(C)c2[nH]c1=O the results were HT1080-NT tox 3.7µM*, TDP1 cell CPT 3.7µM*, IL1B secr inh 2, DT40 TDP1 no CPT 4.1µM* and HT1080 IDH1KD tx 2.6µM*.
For O=C(NC(=S)N1CCc2ccccc21)C1CCC1 the results were HT1080-NT tox -1%, TDP1 cell CPT -3%, IL1B secr inh 42, DT40 TDP1 no CPT -16% and HT1080 IDH1KD tx 15%.
COc1ccc2cc3cc(C(=O)NCc4ccco4)oc3nc2c1 was read as HT1080-NT tox -12%, TDP1 cell CPT inconclusive, IL1B secr inh -13, DT40 TDP1 no CPT inconclusive and HT1080 IDH1KD tx inconclusive.
`COc1ccc(-c2cc3nc(C)c(CCC(=O)NC(C)c4ccccc4)c(C)n3n2)c(OC)c1` (centres undefined) gave TDP1 cell CPT -23% and DT40 TDP1 no CPT inconclusive.
`COc1ccccc1CNC(=O)CSc1ncc2c(n1)-c1ccccc1N(Cc1ccc(C)cc1)S2(=O)=O` gave TDP1 cell CPT inconclusive and DT40 TDP1 no CPT 12µM*.
For Cc1cc(C(=O)Nc2sc(C)c(-c3ccc(F)cc3)c2C(N)=O)no1 the results were HT1080-NT tox -6%, TDP1 cell CPT -16%, IL1B secr inh 0, DT40 TDP1 no CPT -14% and HT1080 IDH1KD tx 0%.
For COc1cc(C(=O)N2CCC(n3c(C)nc4cc(F)ccc43)CC2)cc(OC)c1OC the results were HT1080-NT tox 1%, TDP1 cell CPT -15%, IL1B secr inh -16, DT40 TDP1 no CPT -32% and HT1080 IDH1KD tx -2%.
For COc1ccc(Cl)cc1NC(=O)CSc1nnc2[nH]c(=O)cc(C)n12 the results were TDP1 cell CPT 19% and DT40 TDP1 no CPT -6%.
Cc1ccc(Cl)cc1N1CCN(C(=O)CCS(=O)(=O)c2ccc3c(c2)oc(=O)n3C)CC1 was read as TDP1 cell CPT inconclusive and DT40 TDP1 no CPT 16µM*.
For CCOC(=O)c1oc2ccccc2c1CN1CCN(C(=O)c2ccccc2)CC1 the results were HT1080-NT tox -1%, TDP1 cell CPT inconclusive, IL1B secr inh inconclusive, DT40 TDP1 no CPT inconclusive and HT1080 IDH1KD tx 0%.
Cn1c(=O)[nH]c(=O)c2c1nc(Br)n2CCCSc1nc2ccccc2o1 was read as HT1080-NT tox inconclusive, TDP1 cell CPT inconclusive, IL1B secr inh 32, DT40 TDP1 no CPT 26µM* and HT1080 IDH1KD tx inconclusive.
`CN1CCN(CCCCOc2ccccc2C=O)CC1` gave HT1080-NT tox -3%, TDP1 cell CPT inconclusive, IL1B secr inh -85*, DT40 TDP1 no CPT inconclusive and HT1080 IDH1KD tx inconclusive.
CCn1c(=O)c2c(n3cnnc13)-c1ccccc1CC21CCCCC1 was read as HT1080-NT tox -4%, TDP1 cell CPT 13µM*, IL1B secr inh 3, DT40 TDP1 no CPT inconclusive and HT1080 IDH1KD tx -3%.
For CNC(=S)N/N=C/c1cn(Cc2ccc(F)cc2)c2ccccc12 the results were HT1080-NT tox -27%, TDP1 cell CPT 16µM*, IL1B secr inh -20, DT40 TDP1 no CPT 10µM* and HT1080 IDH1KD tx -28%.
`CCN(CC(=O)Nc1ccc(C)c(S(=O)(=O)N2CCOCC2)c1)Cc1ccccc1` gave HT1080-NT tox -5%, TDP1 cell CPT 21µM*, IL1B secr inh -2, DT40 TDP1 no CPT inconclusive and HT1080 IDH1KD tx -1%.
Screening COc1cc(Cl)c(C)cc1NC(=O)c1ccccc1NC(=O)CN1CCN(C(C)=O)CC1 returned HT1080-NT tox 10%, TDP1 cell CPT -30%, IL1B secr inh -15, DT40 TDP1 no CPT inconclusive and HT1080 IDH1KD tx 11%.
For COc1ccc(-c2nc3nc(C)cc(Nc4ccc(C(C)=O)cc4)n3n2)cc1 the results were TDP1 cell CPT inconclusive and DT40 TDP1 no CPT 15µM*.
For Brc1cccc(CNCCCN2CCOCC2)c1 the results were HT1080-NT tox -1%, TDP1 cell CPT 23µM*, IL1B secr inh 32, DT40 TDP1 no CPT inconclusive and HT1080 IDH1KD tx 4%.
`CN(Cc1ccc(C(C)(C)C)cc1)C(=O)C1CSC2(C)CCC(=O)N12` (centres undefined) gave HT1080-NT tox -16%, TDP1 cell CPT 16µM*, IL1B secr inh 21, DT40 TDP1 no CPT inconclusive and HT1080 IDH1KD tx -2%.
